Among the data in PubChem BioAssay AID1211 (NMMLSC, 2008) are inhibition of ligand binding values, retold here.

Structures are written as SMILES. The source made the active and inactive calls. No rule for the calls is given here.

In one test the target is Estrogen receptor (Homo sapiens) (UniProt P03372). The experiment in a line: displacement of fluorescent estrogen from ERalpha – cell-based, Cos7 ERalpha-GFP, flow cytometry, primary screen (AID 1211).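 Also: 0% = DMSO vehicle wells and 100% = no E2-Alexa633 signal left.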 To be noted: fluorescent ligand competition, at 10 µM, stronger effect = higher value.
Estrogen receptor (Homo sapiens), sequence (P03372 whole entry, looked up): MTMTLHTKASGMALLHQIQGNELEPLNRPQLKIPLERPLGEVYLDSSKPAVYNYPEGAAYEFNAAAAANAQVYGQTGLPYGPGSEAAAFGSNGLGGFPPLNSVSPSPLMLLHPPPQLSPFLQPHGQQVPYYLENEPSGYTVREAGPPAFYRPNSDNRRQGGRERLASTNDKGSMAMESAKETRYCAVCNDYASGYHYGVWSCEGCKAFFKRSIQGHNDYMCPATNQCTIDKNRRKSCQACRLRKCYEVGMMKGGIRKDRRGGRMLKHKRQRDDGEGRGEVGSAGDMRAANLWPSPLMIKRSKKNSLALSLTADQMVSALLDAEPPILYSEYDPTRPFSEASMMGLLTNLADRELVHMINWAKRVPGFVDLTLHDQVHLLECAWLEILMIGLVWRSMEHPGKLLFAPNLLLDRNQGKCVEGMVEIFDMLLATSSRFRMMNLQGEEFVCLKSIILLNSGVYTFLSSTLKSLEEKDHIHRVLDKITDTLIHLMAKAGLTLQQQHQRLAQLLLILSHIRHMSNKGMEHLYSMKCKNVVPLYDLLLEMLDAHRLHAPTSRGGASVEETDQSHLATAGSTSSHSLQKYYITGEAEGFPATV
Take `CCOC(=O)Cc1csc(NC(=O)Cc2cccs2)n1`: the inhibition of ligand binding is 28% (inactive). As to `c1ccc(Cc2nnc3sc(-c4ccco4)nn23)cc1`, the inhibition of ligand binding is 34% (inactive). On the same count and under the same terms, next, `Cc1ccc(/C=c2\sc3nc(-c4ccco4)nn3c2=O)o1`: 37% (inactive); `Cc1oc(-c2ccc(Cl)cc2)cc1-c1nn2c(-c3ccoc3C)nnc2s1`: 68% (active). On the same count and under the same terms, next, `Cc1ccc(Cc2cncc(O)c2)cc1S(=O)(=O)O`: 36% (inactive). Still for that read-out and setting: the same measure for `Nc1ccc(N2CCN(C(=O)c3ccco3)CC2)cc1`: 28% (inactive).

With `CC1(C)N=C(N)N=C(N)N1c1ccc(C(=O)O)cc1`, the inhibition of ligand binding is 35% (inactive).

Take `O=C(Cc1cccs1)Nc1ccc(S(=O)(=O)N2CCCCC2)cc1`: the inhibition of ligand binding is 32% (inactive). As to `NC(=S)n1[nH]c(-c2ccc([N+](=O)[O-])cc2)c(N=Nc2ccc(O)cc2)c1=O`, the inhibition of ligand binding was 10% (inactive).

Consider `O=C(CSc1nc(C2CCCCC2)n(-c2ccccc2)n1)NCC(F)(F)F`, for which the inhibition of ligand binding is 41% (inactive). For `COc1ccc(NC(=O)CSc2nc3ccccc3c3nc4ccccc4n23)cc1`, the inhibition of ligand binding is 23% (inactive). Same read-out and setting: the same measure for `CCCCCCNC(=O)c1cc(-c2ccco2)nc2ccccc12`: 40% (inactive).

`O=C(Nc1ccc2oc(-c3ccccc3F)nc2c1)c1cncc(Br)c1`: the inhibition of ligand binding is 41% (inactive).

As to `O=c1oc2ccccc2cc1-c1ccc(O)cc1`, the inhibition of ligand binding was 60% (inactive).

Turning to `COc1cc(-c2nc3ccccn3c2/N=C/c2ccccc2)ccc1O`, the inhibition of ligand binding is 53% (inactive).

Turning to `N=c1c(C(=O)NCc2ccc(F)cc2)cc2c(=O)n3ccccc3nc2n1Cc1cccnc1`, the inhibition of ligand binding was 44% (inactive).

As for `Cc1cc2oc(=O)cc(COC(=O)c3n[nH]c4ccccc34)c2cc1C`, the inhibition of ligand binding is 53% (inactive). Same read-out and setting: the same measure for `CCOC(=O)c1c(C)[nH]c(C)c1C(=O)CSc1nnc(-c2cc(OC)c(OC)c(OC)c2)o1`: 57% (inactive).

In the case of `Cc1ccc(-c2n[nH]c(=S)n2/N=C/C=C/c2ccccc2[N+](=O)[O-])cc1`, the inhibition of ligand binding is 1% (inactive). On to `O=C(Cc1ccc(S(=O)(=O)N2CCOCC2)s1)Nc1nc2c(s1)CCCC2`, for which the inhibition of ligand binding was 46% (inactive).

For the compound `COc1ccc(OC)c(C(=O)CSc2nnc(-c3ccc(OC)c(OC)c3)o2)c1`, the inhibition of ligand binding was 23% (inactive). Same read-out and setting: next, `COCCNC(=O)c1c(N)n(/N=C/c2cccs2)c2nc3ccccc3nc12`: 41% (inactive).

Still in this test, the particulars now being: fluorescent ligand competition, binding inhibition, at 0.1 µM, stronger effect = higher value.
For the compound `CCOc1ccc(N=C2NC(=O)S/C2=C\c2ccc(OC)cc2)cc1`, the inhibition of ligand binding was determined as 26%. On the same count and under the same terms, next, `CCOc1ccccc1N1CSC2=C(C#N)C(c3c(OC)ccc4ccccc34)CC(=O)N2C1` (stereo unspecified): 17%; `O=C(CNc1ccccc1)N/N=C/c1cn(-c2ccccc2)nc1-c1ccccc1`: 52%. On the same count and under the same terms, the same measure for `CC(=O)Nc1nonc1-c1nc2ccccc2n1N(C(C)=O)C(C)=O`: 59%; for `O=C(Cc1cccs1)Nc1ccccn1`: 16%; for `COc1cccc(NC(=O)CSc2nc3ccccc3c3nc4ccccc4n23)c1`: 56%. On the same count and under the same terms, the same measure for `Cc1ccc(C(=O)NCC(=O)OCC(=O)c2c(N)n(C)c(=O)n(C)c2=O)s1`: 5%; for `COc1cc(NC(=O)COc2ccc(-n3cnnn3)cc2)c(OC)cc1Cl`: 41%. The compound `O=C(Nc1ccc(O)cc1)C1CC=CCC1` (stereo unspecified) had an inhibition of ligand binding of 9%. Take `COc1ccc(Cc2nnc(NC(=O)Cc3cccs3)s2)cc1`: the inhibition of ligand binding came out at 47%. As for `Cn1nc([N+](=O)[O-])c2c(-c3nc4ccccc4s3)c(N)n(C3CCCCC3)c2c1=O`, the inhibition of ligand binding was 18%.

Compound `ON=C1/C(=N\O)CC2(C/C1=N/O)OCCO2` yielded an inhibition of ligand binding of 48%. As for `O=C1CC(=O)N2N=C(c3ccc([N+](=O)[O-])cc3)SC2=N1`, the inhibition of ligand binding was 8%. `CCO/C([O-])=N/c1c[n+](N2CCOCC2)no1`: the inhibition of ligand binding is 12%.

On to `COc1cc(C(=O)Nc2nnc(-c3sccc3C)s2)cc(OC)c1OC`, for which the inhibition of ligand binding was 75%. On the same count and under the same terms, next, `Cc1cc(-c2nnc3sc(-c4ccc(Cl)cc4Cl)nn23)n[nH]1`: 53%; `COc1cc2cc(C(c3nnnn3C3CCCC3)N3CCc4ccccc43)c(=O)[nH]c2cc1OC` (stereo unspecified): 56%; `CCOC(=O)Cc1csc(NC(=O)Cc2cccs2)n1`: 12%.

`c1ccc(Cc2nnc3sc(-c4ccco4)nn23)cc1`: the inhibition of ligand binding was 12%. The compound `Cc1ccc(/C=c2\sc3nc(-c4ccco4)nn3c2=O)o1` returned an inhibition of ligand binding of 26%.

`Cc1oc(-c2ccc(Cl)cc2)cc1-c1nn2c(-c3ccoc3C)nnc2s1` came in with an inhibition of ligand binding of 34%. The same measure, in the same setting: the same measure for `Cc1ccc(Cc2cncc(O)c2)cc1S(=O)(=O)O`: 20%. Same read-out and setting: the same measure for `Nc1ccc(N2CCN(C(=O)c3ccco3)CC2)cc1`: 33%. Same read-out and setting: the same measure for `CC1(C)N=C(N)N=C(N)N1c1ccc(C(=O)O)cc1`: 21%; for `O=C(Cc1cccs1)Nc1ccc(S(=O)(=O)N2CCCCC2)cc1`: 22%; for `NC(=S)n1[nH]c(-c2ccc([N+](=O)[O-])cc2)c(N=Nc2ccc(O)cc2)c1=O`: 18%. `O=C(CSc1nc(C2CCCCC2)n(-c2ccccc2)n1)NCC(F)(F)F` returned an inhibition of ligand binding of 46%. `COc1ccc(NC(=O)CSc2nc3ccccc3c3nc4ccccc4n23)cc1` yielded an inhibition of ligand binding of 31%. For `CCCCCCNC(=O)c1cc(-c2ccco2)nc2ccccc12`, the inhibition of ligand binding was 44%. On the same count and under the same terms, next, `O=C(Nc1ccc2oc(-c3ccccc3F)nc2c1)c1cncc(Br)c1`: 38%. On the same count and under the same terms, the same measure for `O=c1oc2ccccc2cc1-c1ccc(O)cc1`: 24%; for `COc1cc(-c2nc3ccccn3c2/N=C/c2ccccc2)ccc1O`: 11%; for `N=c1c(C(=O)NCc2ccc(F)cc2)cc2c(=O)n3ccccc3nc2n1Cc1cccnc1`: 26%. On the same count and under the same terms, the same measure for `Cc1cc2oc(=O)cc(COC(=O)c3n[nH]c4ccccc34)c2cc1C`: 20%; for `CCOC(=O)c1c(C)[nH]c(C)c1C(=O)CSc1nnc(-c2cc(OC)c(OC)c(OC)c2)o1`: 38%; for `Cc1ccc(-c2n[nH]c(=S)n2/N=C/C=C/c2ccccc2[N+](=O)[O-])cc1`: 14%. Compound `O=C(Cc1ccc(S(=O)(=O)N2CCOCC2)s1)Nc1nc2c(s1)CCCC2` yielded an inhibition of ligand binding of 32%. For `COc1ccc(OC)c(C(=O)CSc2nnc(-c3ccc(OC)c(OC)c3)o2)c1`, the inhibition of ligand binding is 58%. `COCCNC(=O)c1c(N)n(/N=C/c2cccs2)c2nc3ccccc3nc12` had an inhibition of ligand binding of 6%.
